# Shown are actives, neighbours in structure and some others; about 5.1% of the full set was active somewhere.
# JMJD2E inh – inhibitors of human JMJD2E histone demethylase | B2RXH2 | JMJD2E catalytic domain, FDH-coupled NADH fluorescence (FDH is formaldehyde dehydrogenase) | Potency, µM (doses to about 57.1 µM), actives largely listed as inhibitors | actives 1.6% (n = 230,000); active = well fitted inhibition curve with a large enough effect, not every such curve was filed as active; inconclusive = small, poorly fitted or top-dose-only effect, or another doubt; inactive = no such curve, though single readings can be large or run the other way; note: nearly all actives have a fitted effect of over 50% in size
# PNC inhibitor – inhibitors of perinucleolar compartment assembly; PC3M PTB-GFP, PNC prevalence imaging, 16 h; hits give low values; activity change (PNC), negative = inhibition, % at 10 µM; actives 3.1% (n = 140,000);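 active = readout at or below -70, meaning at least 70% loss of cells showing the perinucleolar compartment, a nuclear body marking cancer cells; inconclusive = readout between -30 and a set limit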
#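 Compounds are pinned in duplicate onto adhered PC3M cells stably expressing GFP-tagged PTB and incubated 16 h at 37 C. Cells are then fixed, nuclei stained with Hoechst, and PNC-positive cells counted.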
# Tau fibril ThT – tau fibrillization inhibition (ThT binding); P10636; recombinant tau K18 P301L, heparin-induced fibrillization, ThT fluorescence; Potency, µM (highest dose often 57.4 µM), usual class: inhibitors; actives 2.1% (n = 270,000); note: nearly all actives have a fitted effect of over 55% in size
# Target sequence (P10636 561-689 P618L limits assumed): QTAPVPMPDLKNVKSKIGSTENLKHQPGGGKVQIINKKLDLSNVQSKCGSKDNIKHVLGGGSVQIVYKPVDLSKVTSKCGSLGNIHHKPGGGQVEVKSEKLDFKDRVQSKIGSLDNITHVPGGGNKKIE
#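 ThT emission at 510 nm, taken 1 hr after adding 30 uM dye, quantifies aggregates formed when 20 uM heparin acts on human tau K18 P301L for 6 hr at 37 C.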
# Tau fibril FP – blocks human tau fibril formation measured by polarization | K18 P301L tau heparin fibrillization, Alexa594 FP, 6 h | P10636 | AID 1468 | Potency, µM (highest dose often 57.7 µM), hits mostly inhibitors | actives 0.39% (n = 280,000); note: nearly all actives have a fitted effect of over 55% in size
#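 Quantitative HTS format: compounds meet 15 uM recombinant K18 P301L tau and Alexa 594-tau tracer in 100 mM sodium acetate pH 7; 20 uM heparin triggers fibrillization at 37 C over 6 hr; FP gives the signal.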
# Tau fluor counter – counter-screen for tau fibril formation inhibitors; tau K18 P301L Alexa594 fluorescence, heparin fibrillization; actives 0.93% (n = 280,000); Potency, µM (series often up to 57.7 µM); note: nearly all actives have a fitted effect of over 55% in size
#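 Human tau K18 P301L (15 uM unlabeled, 0.24 uM Alexa 594-labeled) in 100 mM sodium acetate pH 7 with 20 uM heparin, 6 hr at 37 C. ThT 30 uM added, 1 hr ambient; Alexa 594 FP and total fluorescence read at 555/632 nm.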
# NPSR antag – antagonists of human neuropeptide S receptor cAMP signaling | CHO-NPSR cells, cAMP TR-FRET, antagonist mode | Potency, µM (series often up to 38.3 µM), usual class: inhibitors | actives 1% (n = 220,000); note: nearly all actives have a fitted effect of over 50% in size
# Target sequence (Q6W5P4 whole entry, looked up): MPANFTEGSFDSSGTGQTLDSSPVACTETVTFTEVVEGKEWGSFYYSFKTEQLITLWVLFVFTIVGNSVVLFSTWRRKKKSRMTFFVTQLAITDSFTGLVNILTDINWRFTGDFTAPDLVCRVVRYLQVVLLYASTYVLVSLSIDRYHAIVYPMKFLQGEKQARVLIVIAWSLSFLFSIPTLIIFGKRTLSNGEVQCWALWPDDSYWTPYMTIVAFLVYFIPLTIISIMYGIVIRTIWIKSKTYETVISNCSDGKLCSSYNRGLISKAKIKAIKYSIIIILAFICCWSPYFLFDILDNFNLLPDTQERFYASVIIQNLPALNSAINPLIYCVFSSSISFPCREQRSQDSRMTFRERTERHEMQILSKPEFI
# A number is an active result; – = inactive; ? = inconclusive; · = no result shown; [ ] = remark or other dose. Unless noted, calls come from the whole dose curve; as a rule, active = well fitted curve in the direction sought with a large enough effect; inconclusive = small, poorly fitted or top-dose-only effect, or another doubt; inactive = no such curve, though single readings can be large; an effect the other way counts as inactive or inconclusive.
SMILES,JMJD2E inh,PNC inhibitor,Tau fibril ThT,Tau fibril FP,Tau fluor counter,NPSR antag
CCc1nn2c(=O)cc(COC(=O)c3ccccc3NC(=O)COc3ccc(C)c(C)c3)nc2s1,·,·,–,–,–,·
O=C(/C=C\c1ccco1)Nc1ccc(N2CCN(C(=O)c3ccccc3)CC2)cc1,–,–,11.2µM,–,?,–
Oc1ccc(/C(Cc2ccccn2)=N\Nc2ccccc2)c(O)c1,?,·,?,–,11.2µM[quencher],–
CCOc1ccccc1-c1noc(CSc2nnc(-c3ccccc3)n2-c2cccc(C)c2)n1,·,·,–,–,–,·
CC1=C(C#N)C(=O)N(C2CCS(=O)(=O)C2)C(=O)/C1=C\c1ccc(C)o1 (stereo not given),?,·,22.4µM,?,?,–
O=C1c2ccccc2S(=O)(=O)N1CC(O)COc1ccc(Cl)cc1 (stereo not given),–,–,–,–,–,–
Oc1ccc(CNc2ccc(F)cc2)c2cccnc12,7.94µM,–,?,–,–,–
c1ccc(OCc2nnc3n2CCCCC3)cc1,–,·,–,–,–,–
COc1cccc(NC(=O)Cn2c(=O)n(Cc3ccccc3)c(=O)c3c4c(sc32)CN(C(C)=O)CC4)c1,·,·,–,?,?,·
COc1ccc(Nc2sc(C(=O)c3ccc(Cl)cc3)c(N)c2C(=O)Nc2ccccc2OC)cc1,–,?,22µM,–,?,–
CCOC(=O)c1cnc2cc(-c3ccc(OCC)cc3)nn2c1-c1ccccc1,·,·,–,–,–,·
O=c1oc2c(O)c(O)cc3c(=O)oc4c(O)c(O)cc1c4c23,2.5µM,?,14µM,?,?,–
CC(=O)Oc1cc(-c2coc3cc(OC(C)=O)c(OC(C)=O)c(OC(C)=O)c3c2=O)cc(OC(C)=O)c1OC(C)=O,3.16µM,·,3.55µM,8.91µM,?,·
Cc1ccc(C(=O)N/N=C(/CC(=O)c2cccs2)C(F)(F)F)cc1,–,–,?,–,–,–
Cc1ccc(-c2csc(NC(=S)NC(=O)/C=C/c3ccco3)n2)cc1,–,–,?,?,–,10µM
Brc1ccc(-c2noc(COc3ccc4c(c3)CCC4)n2)o1,–,-80,?,–,–,–
CCCNC(=O)C(Cc1ccccc1)NS(=O)(=O)c1ccc2c(c1)CCC(=O)N2 (stereo not given),–,–,–,–,–,–
COc1cccc(C(=O)NCCSc2c(C)[nH]c3ccccc23)c1OC,–,·,·,–,?,–
Cc1ccc(NCC(=O)N=Nc2c(O)n(C)c3ccccc23)cc1,–,·,?,–,–,–
CCOc1ccccc1C(=O)N1CCc2cc(OC)c(OC)cc2C1COc1ccc(OC)cc1 (stereo not given),·,·,–,–,–,·
CC(C)C[C@H](NC(=O)c1[nH]cnc1C(=O)Nc1ccc(CNC(=O)OC(C)(C)C)cc1)C(=O)OCc1ccccc1,32µM,·,–,10µM,?,?
COc1ccc(NC(=S)N(CCCN2CCCCC2)Cc2cccs2)cc1,–,-105,–,–,–,–
COc1ccc(-c2noc(-c3ccc(N4CCC(C)CC4)c([N+](=O)[O-])c3)n2)cc1OC,·,·,?,–,–,·
Cc1cccc(NC(=O)C(=O)NCC(c2cccnc2)N2CCOCC2)c1 (stereo not given),·,·,–,–,–,·
COc1ccc(-c2nnc(SCC(=O)Nc3c(C)cccc3C)nc2-c2ccc(OC)cc2)cc1,·,·,–,–,–,·
SMILES,JMJD2E inh,PNC inhibitor,Tau fibril ThT,Tau fibril FP,Tau fluor counter,NPSR antag
CN(C)c1ccc(C(=O)OCC(=O)N2CCOCC2)cc1,–,·,–,–,–,–
COc1nc(Nc2ccc(O)cc2)nc(OC(C(F)(F)F)C(F)(F)F)n1,–,–,–,–,?,?
COCCCNC(=O)CSc1nc(-c2ccc(OC)cc2)[nH]c1-c1ccc(OC)cc1,·,·,?,–,?,·
CC1CCCC(C)N1C(=O)CSc1nnc(CSc2ncccn2)n1C (stereo not given),–,-100.0,–,–,–,–
Cc1ccccc1-n1c(=O)cc(N2CCCCCC2)[nH]c1=O,–,–,–,–,–,–
CC1CCCCN1C(=O)CSc1nnc(Cc2ccccc2)n1C (stereo not given),–,-100.0,–,–,–,–
N#CC1=C(N)NC(SCC(=O)c2ccc(Br)cc2)=C(C#N)C12CCCCC2,–,–,?,?,13µM[quencher],–
Cc1[nH]c(=O)[nH]c(=O)c1/C=N/NC(=O)[C@H](C)NC(=O)OC(C)(C)C,–,-106,–,–,–,–
CCN(CC)c1ccc(/C=C2/SC(=O)N(C(C)C)C2=O)o1,–,?,17.8µM,–,–,–

# Screens (PubChem BioAssay)
